# Measured values taken from the supplement of paper PMC4466236.
# In all, about 33,000 sequences were measured (“E-score (dimensionless, -0.5 to 0.5)”: median about -0.058, highest 2% from about 0.35 on). Shown is part of a subset that was picked to be rich in the highest values.
# Test system: MvaT
# Experiment: PBM 8-mer E-score (mean of HK and ME arrays) (E-score (dimensionless, -0.5 to 0.5)); higher = stronger relative binding preference
# Outline: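 Full-length P. aeruginosa MvaT carrying an N-terminal glutathione S-transferase tag was tested by protein binding microarray following a previously described protocol. Two universal double-stranded 60-mer arrays, ME and HK, were used, each with a constant 25-mer primer region and a variable 35-mer region covering all 8-mers. The rank-based E-score is the mean of the two arrays, parsed with a custom script. Its range runs from -0.5 to 0.5 for each 8-mer.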
row,Sequence,PBM 8-mer E-score
1,GCATACCC,0.0205
2,AGTAATTA,0.421
3,ACATAATG,0.302
4,GATACTAA,0.213
5,CTATAAGA,0.188
6,ACATACAT,0.275
7,CGTTATAG,0.2
8,CATGTATA,0.264
9,TCTAGGCA,-0.16
10,GTATAACA,0.3
11,AATACATC,0.173
12,TATCTACA,0.17
13,ATTAATGC,0.341
14,AGAAGTTA,0.279
15,ATTATTCG,0.378
16,CCAATTAG,0.073
17,AATTGTAA,0.305
18,CATAAAAA,0.179
19,CTGATGCC,-0.231
20,AGAATTAG,0.00537
21,CCAATATA,0.367
22,GGAATAAA,0.289
23,AATAATGG,0.372
24,GGGATATA,0.218
25,AAAGTTAG,0.353

row,Sequence,PBM 8-mer E-score
1,GAATTCAA,0.0832
2,CGCGGTGA,-0.142
3,CGTTAATA,0.31
4,AATATTAT,0.445
5,AGAATATA,0.378
6,TCTGAGAA,-0.0369
7,AAATTAAT,0.426
8,GCCCCCGC,-0.248
9,CTAAAAAA,0.0548
10,ATAATAAA,0.451
11,ATTAGCAC,0.0511
12,ATACAAAG,0.27
13,GAAATTAC,0.247
14,AGTGCGCA,0.13
15,AATCTCGG,0.0949
16,CACTTTCA,0.136
17,CATATAGC,0.0736
18,TGTGCCAA,-0.0753
19,AGTAGGTG,-0.0642
20,ATTTAATG,0.376
21,ATAAGTAA,0.371
22,ATTAATAC,0.41
23,AAAGGTCC,-0.197
24,AGATTAAA,0.178
25,GGTATAAC,0.226

row,Sequence,PBM 8-mer E-score
1,AACATATC,0.286
2,AAGATAAG,0.148
3,TACTCCAA,0.097
4,TCATACAA,0.0994
5,AAACAATG,0.201
6,CATTAGTA,0.191
7,CTAAGTTC,0.232
8,GACTTTAA,0.262
9,CGTTCCAA,0.0493
10,CTATTTTA,0.261
11,AACAAAAA,0.239
12,GACACACA,0.101
13,CAGTATAA,0.267
14,CAACTCCA,-0.0538
15,GAGACCAC,-0.107
16,CTTATAAG,0.394
17,CCCTAAGG,-0.289
18,AAGACAGC,0.081
19,GATTTATA,0.398
20,GGATAATA,0.403
21,CTGATACA,0.0751
22,AAACATAA,0.371
23,CAAATTAA,0.286
24,GAGAGGCC,-0.32
25,ACTACTTA,0.377

row,Sequence,PBM 8-mer E-score
1,CAAGCACG,-0.238
2,ACGGACGA,-0.238
3,TAAAAAAA,0.321
4,AGGACGGA,-0.0832
5,ATTATTAG,0.411
6,AAATGACT,0.114
7,ATGTATTC,0.152
8,CTTTAGAC,0.0841
9,ATAAATAC,0.362
10,GGTCGTTA,-0.0413
11,AATCCGCC,-0.0734
12,AAGAGTGA,0.00575
13,GAATTATC,0.147
14,TAAAGTAA,0.365
15,AACTGACG,0.0522
16,ATAATTTG,0.298
17,CATTCCCC,-0.183
18,GAATTTTA,0.254
19,GCCACGCA,-0.169
20,TAATAAAA,0.389
21,ATGTCCTG,-0.157
22,GTTGCAAC,0.157
23,AATAACCT,0.228
24,CTAATTAA,0.413
25,ATTTATCA,0.301

row,Sequence,PBM 8-mer E-score
1,CTTGGCCC,-0.249
2,AATAAGGT,0.224
3,CATAAGGA,-0.0113
4,AGCTTCCA,-0.151
5,AAAGACCC,-0.224
6,GATTAAGA,0.157
7,ATGTAGTC,0.1
8,CAATCCAA,-0.0468
9,AATAAAGC,0.292
10,AACTTTAT,0.357
11,AAAACGTA,0.142
12,CTGAATGC,-0.0524
13,CGCCCAAC,-0.0513
14,ATAACTTG,0.38
15,TCGTGACA,-0.206
16,CGGGCCAA,-0.118
17,AAGTTAGA,0.302
18,ATAACTTC,0.351
19,ACCTATAA,0.208
20,CTAAATTA,0.336
21,AGATACGG,-0.112
22,ACAGGCCG,-0.147
23,AATTTAGA,0.183
24,ATCATCGG,-0.0977
25,CTAGAGAG,-0.241

row,Sequence,PBM 8-mer E-score
1,CTGTTAAA,0.175
2,TAACATAA,0.303
3,GTTTATCA,0.19
4,ATCATAAT,0.245
5,ATCGTCAC,-0.196
6,AAATTTGA,0.189
7,TAGTAACA,0.274
8,CTGAATAA,0.226
9,AAGTGACT,0.00519
10,TCTCATAA,0.0817
11,GCATTTTA,0.177
12,AACTTCAA,0.345
13,CGGGACAG,-0.151
14,TAATAATA,0.477
15,AGAATTTA,0.262
16,AATATGTC,0.233
17,GAATACTA,0.212
18,CCAAATCC,-0.193
19,CGCGTGAA,0.0803
20,AAACTATC,0.301
21,AACGGACA,-0.037
22,AACCCATT,0.0496
23,AACATTAA,0.397
24,GCCCGCGA,-0.31
25,GATTAAAC,0.191

row,Sequence,PBM 8-mer E-score
1,GTGAGCTA,-0.209
2,GGGTAACC,-0.246
3,AATAGAAG,0.0707
4,ATACATAT,0.394
5,GGTGCGCA,-0.0657
6,CTTATAGA,0.0191
7,AGGCAGAA,-0.226
8,AAAATAAG,0.331
9,ATTCAACG,0.0307
10,AGACGCGA,0.0502
11,CATTGTTA,0.157
12,CGTGCGGA,-0.146
13,CGCGTGAG,-0.167
14,GGAATTAC,0.149
15,GATAAGGA,-0.0851
16,CAAAGATG,0.0517
17,TCCTTCCA,-0.27
18,ACTAATTA,0.45
19,TCCTTCAA,-0.14
20,GCTATGGA,-0.0686
21,AATTTTTG,0.194
22,CAAAATAA,0.343
23,GATATACA,0.205
24,AACTTTTA,0.34
25,AGTTTTAC,0.221

row,Sequence,PBM 8-mer E-score
1,GATCTGAC,-0.0641
2,TAATAGGA,0.222
3,GGGCTCCA,-0.168
4,ATTTATTG,0.379
5,GATAATTA,0.419
6,ATAATAGA,0.364
7,AATTAAGT,0.395
8,CAAATATA,0.433
9,AAGGGTAA,0.109
10,CACTTGTA,0.139
11,TCGTATAA,0.148
12,GAGATCGC,-0.123
13,GAAAGCGA,0.0347
14,AGGAGAAC,-0.112
15,GTAATAAA,0.333
16,ACTTAATC,0.187
17,ATCTTGCC,0.0286
18,TCCGTCAA,-0.111
19,ATCCAGAA,0.0751
20,ACGTATTA,0.356
21,TATCTGAA,0.238
22,GACGTTGC,-0.0956
23,ATAATGGA,0.238
24,ATTAATTA,0.461
25,GAGTTATA,0.369

row,Sequence,PBM 8-mer E-score
1,GTTATACA,0.281
2,TTAAGTAA,0.328
3,CCTATATA,0.35
4,CTAATTAG,0.35
5,ACGAGTAC,0.047
6,AACTTTAG,0.211
7,ACTTATAT,0.424
8,AGAGGCGC,-0.328
9,ACAAAATG,0.0821
10,CTAAATGA,0.126
11,GCGTGTAC,-0.107
12,TGTTAAAA,0.25
13,AAGCCGCT,-0.232
14,CGATATAA,0.395
15,GGATTTTA,0.112
16,AACTAAAA,0.345
17,AATTACTA,0.323
18,ACATATTG,0.281
19,GTTTATGA,0.208
20,ACACTAGT,0.258
